# Reference: PubChem BioAssay (NCATS)
# “And” between values parts separate entries of the source, which are not always exact repeats. Equal values may be shown once. Inconclusive results are not listed. The source made the active and inactive calls. The call rests on the fitted dose curve; in most records, active means well fitted curve in the direction sought with a large enough effect; inconclusive means small, poorly fitted or top-dose-only effect, or another doubt; inactive means no such curve, though single readings can be large; an effect the other way counts as inactive or inconclusive.
# Assay: Viability qHTS for spleen associated tyrosine kinase inhibitor (SYKi) naive MV4-11 cells (AID 1963823); further: nearly all actives have a fitted effect of over 40% in size
# Conditions: MV4-11 AML viability, CellTiter-Glo luminescence, 72 h; series mostly up to 45 µM; viability (% of control): at the top concentration
# Summary of the method: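 SYKi-naive MV4-11 AML cells, 500 per well, were exposed to library compounds for 72 hr at 37 C, 5% CO2. Viability was then read by CellTiter-Glo luminescence after 10 min at room temperature.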
# Potency means the concentration at half of the fitted maximal effect.
SMILES,viability (% of control),Potency
COc1ccc(CCN(C)CCCN2CCc3cc(OC)c(OC)cc3CC2=O)cc1OC,74.8% (inactive),–
O=c1oc2c(C3OCCCO3)c(O)ccc2c2c1CNCC2,–,13.2 µM (active)
COc1ccc(-c2cc(=S)ss2)cc1,76.1% (inactive),–
FC(F)(F)c1ccccc1-n1ccnc1,38.7% (inactive),–
CCN1CCC[C@H]1CNC(=O)c1c(OC)ccc(Br)c1OC,–,6.68 µM (active)
C[C@@H]1[C@H](O)[C@@H](C)/C=C/C=C/C=C/C=C/C=C/C=C/C=C/[C@H](O[C@@H]2O[C@H](C)[C@@H](O)[C@H](N)[C@@H]2O)C[C@@H]2O[C@](O)(C[C@@H](O)C[C@@H](O)[C@H](O)CC[C@@H](O)C[C@@H](O)CC(=O)O[C@H]1C)C[C@H](O)[C@H]2C(=O)O,71.4% (inactive),–
O=C1CN(/N=C/c2ccc([N+](=O)[O-])o2)C(=O)N1,10.5% (inactive),–
Cn1cc(-c2cc(Oc3cc(F)c(NC(=O)C4(C(=O)Nc5ccccc5)CC4)cc3F)ccn2)cn1,–,0.103 µM (active)
O=C(NCCc1c[nH]c2ccccc12)c1cccnc1,–,0.0019 µM (active)
Cc1ccc(S(=O)(=O)NC(=O)NC2CCCCCCC2)cc1,82.2% (inactive),–

# Assay: Cellular viability qHTS for adrenocortical cancer (ACC) cell line SW-13 (AID 1963989); further: nearly all actives have a fitted effect of over 65% in size;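 on activity (max response): cells grown in serum-free medium with ITS supplement; on the % scale 0 is the no-effect control and ±100 the full control effect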
# Conditions: SW-13 ACC cells viability, CellTiter-Glo, 48 h; activity (max response): hits give low values
# Summary of the method: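 SW-13 cells in ITS-supplemented serum-free DMEM were plated overnight, then exposed for 48 h at 37C to compound titrations (up to 46 uM final). Viability was read by CellTiter-Glo luminescence; four-parameter logistic fits gave IC50 and efficacy.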
SMILES,activity (max response),Potency
CCCCCCCCCCCCSCCOCCO,-3.34% (inactive),–
Cc1ncc(CSSCc2cnc(C)c(O)c2CO)c(CO)c1O,9.04% (inactive),–
CN(C)/N=N/c1nc[nH]c1C(N)=O,10.5% (inactive),–
O=C(O)Cc1ccc(OCCNC[C@H](O)c2ccccc2)cc1,0.46% (inactive),–
CC(=O)OCC(=O)[C@@]1(O)CC[C@H]2[C@@H]3CCC4=CC(=O)C=C[C@]4(C)[C@H]3[C@@H](O)C[C@@]21C,1.48% (inactive) and -12.4% (inactive),–
O=C1NC(=O)/C(=C\c2ccc(-c3ccc(F)cc3)o2)S1,3.49% (inactive),–
COc1ccc(S(=O)(=O)N2CCc3cccc(-c4ccncc4)c32)cc1,–,0.316 µM (active)
COc1ccc(C(=O)N2CCN(c3ccc4c(c3)CCC(=O)N4)CC2)cc1OC,5.3% (inactive),–
O=C(NNc1ccccc1)c1ccncc1,1.69% (inactive),–
O=[N+]([O-])c1cccc(S(=O)(=O)NCCNS(=O)(=O)c2cccc([N+](=O)[O-])c2)c1,-5.4% (inactive),–
CC[C@H](CC[C@@H](C)[C@H]1CC[C@H]2[C@@H]3CC=C4C[C@@H](O)CC[C@]4(C)[C@H]3CC[C@]12C)C(C)C,-11% (inactive),–
C[C@]12CCC(=O)C=C1CC[C@@H]1[C@@H]2CC[C@@]2(C)[C@H]1CC[C@]2(O)C(=O)CO,-2.88% (inactive),–
C1CCN2C[C@@H]3C[C@@H](CN4CCCC[C@@H]34)[C@H]2C1,-0.968% (inactive),–
O=C(O)CCn1c2c(c3ccccc31)C[C@H](NS(=O)(=O)c1ccc(F)cc1)CC2,-2.29% (inactive) and -2.36% (inactive),–
Cc1cc2c(OCC(CNC(C)(C)C)OC(=O)c3ccccc3)cccc2[nH]1 (stereo not given),7.67% (inactive),–
COc1cc2c(cc1OCCCN1CCCC1)N=C(N)C21CCC1,-9.17% (inactive),–
C[C@@H]1CC(=O)Nc2cccc(-c3cnn(C(C)(C)C)c3)c2N1,2.32% (inactive),–
O=C1c2cccc(O)c2C(=O)c2c(O)cccc21,1.51% (inactive),–
Cc1nnc(C(C)C)n1C1CC2CCC(C1)N2CCC(NC(=O)C1CCC(F)(F)CC1)c1ccccc1 (stereo not given),-4.92% (inactive),–
COc1cccc2c1c(O)c(C(=O)N(C)c1ccc(C(F)(F)F)cc1)c(=O)n2C,-27.3% (inactive),–

SMILES,activity (max response),Potency
CC1=C(/C=C/C(C)=C/C=C/C(C)=C/C=C/C=C(C)/C=C/C=C(C)/C=C/C2=C(C)CCCC2(C)C)C(C)(C)CCC1,-7.78% (inactive),–
CC(C)(C)C(=O)OCOC(=O)[C@@H]1N2C(=O)[C@@H](NC(=O)[C@H](N)c3ccccc3)[C@H]2SC1(C)C,8.43% (inactive),–
COc1cc(NS(=O)(=O)c2ccc(N)cc2)nc(C)n1,1.38% (inactive),–
COc1cc(C(=O)NCCCCCC(=O)O)cc(OC)c1OC,6.24% (inactive),–
Cc1cc2c(C(C)C)c(O)c(O)c(C=O)c2c(O)c1-c1c(C)cc2c(C(C)C)c(O)c(O)c(C=O)c2c1O,–,10 µM (active)
C[C@@H](O)[C@H]1C(=O)N2C(C(=O)O)=C(S[C@@H]3CN[C@H](CNS(N)(=O)=O)C3)[C@H](C)[C@H]12,7.35% (inactive),–
CCCCCCCCCCC(CO)CCCCCCCC (stereo not given),0.379% (inactive),–
C[C@H](CCC(=O)O)[C@H]1CC[C@H]2[C@@H]3[C@H](O)C[C@@H]4C[C@H](O)CC[C@]4(C)[C@H]3CC[C@]12C,-16.1% (inactive),–
Cc1ccc(S(=O)(=O)Cc2nc(-c3ccc(C(=O)NCc4cccnc4)cc3)oc2C)cc1,–,0.199 µM (active)
CCCC(CCC)(C(=O)OCC)C(=O)OCC,12.5% (inactive),–
COc1ccc(CCN(C)CCCN2CCc3cc(OC)c(OC)cc3CC2=O)cc1OC,5.36% (inactive),–
O=c1oc2c(C3OCCCO3)c(O)ccc2c2c1CNCC2,5.04% (inactive),–
COc1ccc(-c2cc(=S)ss2)cc1,-5.69% (inactive),–
FC(F)(F)c1ccccc1-n1ccnc1,17.5% (inactive),–
CCN1CCC[C@H]1CNC(=O)c1c(OC)ccc(Br)c1OC,-0.795% (inactive),–
C[C@@H]1[C@H](O)[C@@H](C)/C=C/C=C/C=C/C=C/C=C/C=C/C=C/[C@H](O[C@@H]2O[C@H](C)[C@@H](O)[C@H](N)[C@@H]2O)C[C@@H]2O[C@](O)(C[C@@H](O)C[C@@H](O)[C@H](O)CC[C@@H](O)C[C@@H](O)CC(=O)O[C@H]1C)C[C@H](O)[C@H]2C(=O)O,-9.6% (inactive),–
O=C1CN(/N=C/c2ccc([N+](=O)[O-])o2)C(=O)N1,-20.9% (inactive),–
Cn1cc(-c2cc(Oc3cc(F)c(NC(=O)C4(C(=O)Nc5ccccc5)CC4)cc3F)ccn2)cn1,–,25.1 µM (active)
O=C(NCCc1c[nH]c2ccccc12)c1cccnc1,-4.89% (inactive),–
Cc1ccc(S(=O)(=O)NC(=O)NC2CCCCCCC2)cc1,11.9% (inactive),–
